A selection: hits, their analogues and other compounds. The true share with any hit is near 1.1%.
aDG glyco act: increases alpha dystroglycan glycosylation; activation, % at 10 µM; AID 624168; 360,000 compounds, 0.22% hits; Pro5-aDG cells, alpha-DG glycosylation AlphaScreen (IIH6); 0% Pro5, 100% B10-LARGE cell signal;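 active = activation of at least 8% versus controls, or a plate z-score of at least 8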;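 also: Pro5 are CHO cells carrying HIG-tagged alpha-DG that lacks glycosylation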
NPR1 activator: GC-A (human) enzyme activation | P16066 | HEK293 GC-A cells, cGMP TR-FRET, EC30 ANP; 0% at EC30 ANP, 100% saturating ANP | activation, % at 10 µM | 370,000 compounds, 0.14% hits; in the data active = activation above about 40%
FAS TE block: FAS thioesterase (human) inhibition. AID 602261. 360,000 compounds, 0.67% hits. recombinant FAS-TE, OMFH fluorogenic substrate, fluorescence endpoint. P49327. inhibition, % at 15 µM;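 active = compounds whose normalised, plate-corrected inhibition of enzyme fluorescence in the single-dose primary screen is 50% or more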;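 also: 0% = DMSO with enzyme and 100% = substrate without enzyme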
GC-B act: GC-B (human) receptor activation | HEK293-GC-B cells, CNP EC30, cGMP TR-FRET; 0% at EC30 CNP, 100% saturating CNP | activation, % at 10 µM | 370,000 compounds, 0.11% hits | AID 1920062;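 active = activation at 10 µM reaching about 35% in either raw or pattern-adjusted values, limit read from the data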
FAS-TE conf: FAS thioesterase (human) inhibition, confirmation; 2,300 compounds, 45% hits; recombinant FAS-TE, OMFH fluorogenic substrate, fluorescence; inhibition, % at 15 µM; shares compounds with FAS TE block;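 active = compounds inhibiting the enzyme by at least 50% at 15 µM in any one of the replicates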;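 also: 0% = enzyme with DMSO only and 100% = wells lacking enzyme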
* = called active by the depositor; nt = no result shown.

SMILES	aDG glyco act	NPR1 activator	FAS TE block	GC-B act	FAS-TE conf
CCOC(=O)c1cc2c(=O)n3ccccc3nc2n(C)c1=NC(=O)c1c(-c2c(F)cccc2Cl)noc1C	0.1	-24.9	12.8	-16.1	nt
O=C(NCCc1ccccc1)OCc1cn(Cc2ccc(F)c(F)c2)nn1	nt	3.8	nt	2.9	nt
N#Cc1cc(Oc2ccc(Cl)cc2)c(N2CCOCC2)cc1C#N	0.2	-3.2	67.1*	-5.4	29.7*
Cc1ccc(NC(=O)c2cc([N+](=O)[O-])ccc2N2CCOCC2)cc1S(=O)(=O)N1CCOCC1	-0.7	2.9	37.6	4.3	nt
Cc1cccc([C@@H]2[C@@H]3C(=O)N(Cc4ccccc4)C(=O)[C@@H]3[C@]3(CC(C)C)C(=O)N(c4cccc(F)c4)C(=O)N23)c1	0.2	-14.8	71.9*	-21.6	25.9
O=C(Cc1c[nH]c2ccccc12)Nc1ccc(Nc2cccnc2)c(-c2ccc(-c3ccccc3)cc2F)c1	nt	-3.6	nt	-5.7	nt
Cc1ccc(C(=O)NCCCc2ccccc2)c(Cl)c1	0.0	2.5	15.2	6.4	nt
C#CCNC(=O)C[C@@H]1C(=O)N(Cc2ccc(OC)cc2)C2=CCN(C(=O)OC(C)(C)C)C[C@]21C(=O)OCC	nt	0.1	nt	-0.3	nt
Cn1c2ccccc2c2nnc(SCc3ccc4nonc4c3)nc21	1.6	2.8	58.3*	0.4	23.1
N#Cc1ccc(-c2cccnc2)nc1SCc1ccc(Cl)cc1Cl	0.1	35.2	55.4*	42.0*	16.4
COc1ccc2c(c1)c(CC(=O)Nc1cc(C)ccc1C)c(C)n2C(=O)c1ccc(Cl)cc1	-0.4	1.0	21.4	4.5	nt
COc1ccc(NC(=O)CN(C)C(=O)c2sc3ccccc3c2Cl)cc1	0.0	0.6	5.3	-3.2	nt
CCCNC(=O)c1nnsc1S(=O)c1ccc(Cl)cc1 (stereo not drawn)	-0.5	15.6	14.1	0.8	nt
CCOc1cccc2cc(C(=O)NCCC3=CCCCC3)c(=O)oc12	0.0	0.9	87.2*	-8.3	74.5*
CCCCNC(=O)NS(=O)(=O)c1ccc(NC(=O)CSc2ncnc3scc(-c4ccc(C)cc4)c23)cc1	nt	-1.2	nt	-7.5	nt
CCN1C(=O)[C@H]2[C@@H](c3ccc(C)cc3)N3C(=O)N(c4ccc(C)cc4)C(=O)[C@@]3(Cc3ccccc3)[C@H]2C1=O	-0.2	4.1	12.6	4.1	nt
C=C[C@@H]1c2ccccc2N(S(=O)(=O)c2ccc(C)cc2)[C@H](c2ccc(OC(C)=O)cc2)C1(C#N)C#N	-0.1	-2.2	61.8*	-0.3	14.0
COc1cc(S(=O)(=O)Nc2ccc(C)cc2)ccc1N=Cc1c(C)c(C#N)c(=O)n(C)c1O	-0.2	-19.7	-2.4	-14.4	nt
COC(=O)[C@H]1C[C@]2(C/C=C(\C)CCC=C(C)C)c3ccccc3N[C@H]2N1	nt	2.1	nt	-0.5	nt
Cc1ccccc1C(=O)N(C)[C@H]1C[C@H]2c3[nH]c4c(-c5ccccc5)cccc4c3CCN2C[C@H]1[C@H](C)O	nt	-4.7	nt	2.7	nt
COC(=O)C1=C(C)N(C)C(=NCc2ccc(OC)cc2)NC1c1ccccc1 (stereo not drawn)	nt	-3.3	nt	4.3	nt
COc1ccc(NS(=O)(=O)c2cccc(C(=O)O)c2)cc1	0.7	-3.4	-12.2	1.8	nt
COc1ccc(CCN(Cc2cccs2)S(=O)(=O)c2ccc(C)s2)cc1OC	nt	2.5	nt	-5.0	nt
Cc1ccc(S(=O)(=O)Nc2cccc(-c3ccc4nncn4n3)c2)cc1	-0.2	-9.2	54.2*	-10.7	51.1*
Fc1c(-c2ccc3ncnc(NCc4cccs4)c3c2)ccc2c1OCO2	nt	26.1	nt	18.9	nt
SMILES	aDG glyco act	NPR1 activator	FAS TE block	GC-B act	FAS-TE conf
COc1ccccc1N1CCN(c2ccc3c(c2)S(=O)(=O)c2cccc(C(=O)NCc4cccc(F)c4)c2C3=O)CC1	-0.3	0.9	64.3*	3.0	27.0
Cc1ccc(S(=O)(=O)N(C(=O)c2ccncc2)c2ccc3oc4c(c3c2)CCCC4)cc1[N+](=O)[O-]	-0.2	2.2	54.2*	3.9	23.2
O=C(N/N=C/c1ccc([N+](=O)[O-])o1)c1cc2c(ccc3ccccc32)o1	3.0	6.7	7.1	-7.6	nt
O=[N+]([O-])c1c(NCCCO)cc(Sc2ccc(Cl)cc2)c2nonc12	-0.6	12.5	61.4*	-4.2	49.3*
CC(C)(C)c1ccc(C(=O)N2CCC2(C)C(=O)NS(=O)(=O)c2ccc(C#N)cc2)cc1 (stereo not drawn)	0.0	3.3	53.3*	-1.6	65.2*
Fc1cccc(-c2cc3nc4c(c(N5CCC6(CC5)OCCO6)n3n2)CCCC4)c1	0.6	-4.6	54.9*	2.5	35.0
Cc1ccc(C(=O)N/C(=C/c2ccc(-c3ccc([N+](=O)[O-])cc3)o2)C(=O)NCCCN(C)C)cc1	0.0	-3.2	56.7*	-6.8	55.8*
COc1ccc([C@H]2/C=C\CN(S(=O)(=O)c3cccc4cccnc34)[C@@H](C)C(=O)N2Cc2ccc(F)cc2)cc1	0.2	-5.4	78.3*	-7.8	5.7
O=C(COc1ccccc1)Nc1nc(-c2ccc(S(=O)(=O)N3CCOCC3)cc2)cs1	0.1	1.8	85.5*	7.4	57.9*
Cc1ccc(C2C(/C=C3/SC(=S)NC3=O)=C(c3cccs3)Oc3ccccc32)cc1 (stereo not drawn)	0.0	-15.9	63.9*	25.2	21.6
C[C@]12C(=O)N(c3ccc(Cl)cc3)C(=O)N1[C@@H]1c3ccccc3OC[C@@H]1[C@H]2c1ccccc1	0.0	-4.9	54.9*	5.8	31.6
O=[N+]([O-])c1ccc(CSc2ccc(S(=O)(=O)N3CCOCC3)cn2)cc1	0.2	0.9	53.1*	-5.0	55.1*
CC#CCN1c2ccccc2[C@]23C[C@@H](C(=O)OC)N(C(=O)c4cc(C)oc4C)C2=NC(C(=O)OC)=C(C(=O)OC)[C@H]13	-0.3	-6.6	58.6*	-17.5	18.8
O=C(OC12CCCN(C1)/C(=C/c1ccccc1)C2)C1CCCCC1 (stereo not drawn)	nt	-1.1	nt	-4.3	nt
c1cncc(-c2nc(N3CCCCCC3)c3ccccc3n2)c1	0.1	-4.9	5.7	-5.6	nt
C[C@H](O)[C@@H]1C(=O)N2CCc3c([nH]c4cccc(-c5ccccc5)c34)[C@@H]2C[C@@H]1N(C)C(=O)C1CCCCC1	nt	-4.9	nt	-1.0	nt
Cc1nc2ccc([N+](=O)[O-])cc2c(=O)n1Cc1ccc(F)cc1	-0.1	7.7	70.9*	-8.4	75.1*
CCOc1ccc(NC(=O)CN(c2ccc([N+](=O)[O-])cc2)S(=O)(=O)c2ccccc2)cc1	0.7	-5.5	54.8*	-5.0	37.3*
COc1cc2c(cc1NC(=O)c1ccncc1)oc1ccccc12	0.0	nt	12.3	nt	nt
Cc1cc2c(cc1C)C(c1cccc([N+](=O)[O-])c1)CC(=O)N2 (stereo not drawn)	0.4	-7.6	59.7*	-2.2	79.4*
CN(C)CCCNC(=O)C[C@H]1C[C@H](C(=O)N2CCOCC2)[C@@]2(CCC3CCCC3)c3[nH]c4cc(-c5ccco5)ccc4c3CCN2C1=O	0.7	2.6	69.7*	-6.6	78.4*
Cc1nn(-c2ccccc2)c2c1C(c1ccc([N+](=O)[O-])cc1)N1C(=N2)C(=O)Nc2ccccc21 (stereo not drawn)	-0.2	-8.4	79.1*	-6.5	1.4

Source: PubChem (Sanford-Burnham Center for Chemical Genomics)
